Hits are enriched below; roughly 6.6% of the tested compounds scored in any of these assays.
Mdm2 MdmX PPI = human Mdm2/MdmX binding inhibition | AID 485346 | inhibition, % at 8 µM | SaOS-2 split-luciferase Mdm2/MdmX complementation, luminescence | O15151+Q00987 | 3% of 330,000 active;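 active = inhibition of at least 50% at 8 µM in the primary screen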
Gli-Sufu block = Gli-Sufu pathway antagonism. AID 588413. inhibition, % at 5 µM. 0.74% of 340,000 active. Sufu-KO-LIGHT fibroblasts, Gli luciferase reporter luminescence;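 active = inhibition above about 55%, limit read from the data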;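 note: 0% = DMSO-treated cells and 100% = wells with medium but no cells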
Beta cell apopt = beta cell apoptosis inhibition | INS-1E cytokine-induced death, ATP luminescence, 48 h; percent of positive-control rescue, neutral wells zero | protection from apoptosis, % (test concentration not listed) | 0.8% of 300,000 active;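 active = Every replicate reaches about 75%, or at least half do and their mean reaches it too, limit read from the data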;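 note: 0% = cytokine-treated negative control wells and 100% = positive control rescue; higher means more ATP so stronger rescue from cytokine killing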
MPTP block = permeability transition pore inhibition; isolated mouse mitochondria, Ca2+ swelling absorbance, 30 min; 1.4% of 360,000 active; inhibition, % at 10 µM;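 active = inhibition of 50% or more, scaled per plate between neutral and stimulator controls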;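 note: 0% = DMSO wells given calcium and 100% = 1 mM EGTA wells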
CSC inhib = blocks cancer stem cells. cancer stem cell-like cells viability, luminescence. inhibition, % at 7.5 µM. 1.1% of 300,000 active; in the data active = inhibition above about 75%; tested in HMLE shEcad cells
GRIN3A LBD mod = NR3A (human) ligand-binding domain modulation | Tm shift relative to glycine control, % at 25 µM | NR3A LBD differential scanning fluorimetry, Tm shift; 0% = protein alone, 100% = glycine-bound protein | AID 1259313 | 2.5% of 340,000 active;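 active = melting temperature shift of at least 10% of the positive control shift, at one fixed dose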
MPTP counter = mitochondrial membrane potential, counter-screen; shares compounds with MPTP block; isolated mitochondria, Rhodamine 123 fluorescence; inhibition, % at 10 µM; 78% of 5,000 active; AID 624504; in the data active = inhibition above about 22%;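 note: 0% = DMSO vehicle and 100% = positive control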
MPTP swell DR = MPTP inhibition, dose response swelling confirmation | shares compounds with MPTP block | isolated mitochondria swelling, absorbance | IC50, µM | 58% of 780 active | AID 651561; in the data active = IC50 below about 20 µM
MPTP cs DR = counter-screen for mitochondrial permeability transition pore inhibitors, dose response | shares compounds with MPTP block | isolated mitochondria counterscreen, fluorescence read-out | IC50, µM | 49% of 780 active; in the data active = IC50 below about 80 µM
* = called active by the depositor; i = inactive; . = no result given.

SMILES	Mdm2 MdmX PPI	Gli-Sufu block	Beta cell apopt	MPTP block	CSC inhib	GRIN3A LBD mod	MPTP counter	others
CCC(C)(C)NC(=O)c1cc(C(=O)OC)cc([N+](=O)[O-])c1	-7	5	-5	1	-6	1	.
FC(F)(F)c1cccc(NC(=S)Nc2cccc(NC(=S)Nc3cccc(C(F)(F)F)c3)n2)c1	49	-28	8	91*	34	4	64*
CCCCNS(=O)(=O)c1ccc2nc(SCC(=O)Nc3sccc3C#N)[nH]c2c1	37	9	13	79*	20	14*	-4	MPTP swell DR=11*;MPTP cs DR=<2.5*
O=C(NC1CCCCC1)c1ccc(S(=O)(=O)NCc2ccco2)cc1	13	4	-2	0	-8	2	.
O=C(NCc1ccccc1)C1=C[C@@H](C2CCCCC2)C[C@@H](OCCCCO)O1	-38	-1	0	0	0	-2	.
COc1ccc(N=C(C)C2C(=O)c3ccccc3C2=O)cc1	.	.	.	0	.	.	.
O=C(C1CCC1)N1CCc2cc(S(=O)(=O)Nc3ccc4c(c3)OCCO4)ccc21	-25	49	79*	65*	-6	-17	81*
O=C(O)CSc1cc(NS(=O)(=O)c2ccc(Cl)cc2)c2ccccc2c1O	.	6	9	2	34	-17	.
CCC(CC)C(=O)Nc1ccc(Sc2ccc([N+](=O)[O-])cc2)cc1	21	11	8	95*	2	-3	77*
O=C(COC(=O)c1ccc(NS(=O)(=O)c2ccc(F)c(F)c2)cc1)NCC1CCCO1 (stereo not drawn)	-11	4	-1	-1	-6	-1	.
COc1ccc(S(=O)(=O)O/N=C2\CCSc3ccc(C)cc32)cc1	3	19	.	59*	-4	4	37*
Cc1ccc(N2C(=NC(=O)c3ccccc3)SC3CS(=O)(=O)CC32)cc1 (stereo not drawn)	14	-9	-4	0	-1	-2	.
Cc1ccc(C2C(C#N)=C(N)SC(N)=C2C#N)c(C)c1	5	0	-1	53*	7	-12	64*
CC1(C)CC(=O)C2=C(C1)NC1=C(C(=O)c3ccccc31)C2c1cc([N+](=O)[O-])ccc1O (stereo not drawn)	13	1	4	94*	-11	0	57*
COc1cc(/C=C(\C#N)c2nc3ccccc3[nH]2)ccc1Oc1ccc([N+](=O)[O-])cn1	17	-16	21	78*	18	1	55*
COc1ccc(NC(=O)c2cccc(N3C(=O)C4C5CCC(C5)C4C3=O)c2)cc1 (stereo not drawn)	-4	2	.	-1	-4	-5	.
COc1ccc(CNCC(O)(c2ccccc2)c2ccc(F)cc2)cc1OC (stereo not drawn)	-27	17	17	2	-2	1	.
COc1ccc(Br)cc1/C(C)=N/NC1=NCCN1	23	26	10	105*	4	-1	31*
C=CCOc1cccc(/C=C/c2nc3ccccc3c(=O)[nH]2)c1	-83	-78	-5	0	12	0	.
c1ccc(CNc2ncnc3ccccc23)cc1	37	40	39	84*	0	-2	59*
O=C(Nc1nc2ccccc2[nH]1)c1ccc([N+](=O)[O-])cc1	-48	-63	5	0	-15	-1	.
Cc1c2cnccc2c(C)c2c1oc1ccccc12	.	10	.	0	.	-3	.
O=C(NCCSCc1ccco1)Nc1cc(Cl)cc(Cl)c1	6	-1	8	86*	4	3	90*
CC(C)n1nnnc1C1c2ccccc2C(=O)N1Cc1ccco1 (stereo not drawn)	.	.	.	0	.	.	.
